{"source": "the supplement of paper PMC11732987", "about": "“Enantioselective OTUD7B fragment discovery through chemoproteomics screening and high-throughput optimisation” (Communications Chemistry, 2025)", "data": [{"molecular_target": "T1, VCPIP1 (UniProt Q96JH7)", "T1 sequence (whole entry)": "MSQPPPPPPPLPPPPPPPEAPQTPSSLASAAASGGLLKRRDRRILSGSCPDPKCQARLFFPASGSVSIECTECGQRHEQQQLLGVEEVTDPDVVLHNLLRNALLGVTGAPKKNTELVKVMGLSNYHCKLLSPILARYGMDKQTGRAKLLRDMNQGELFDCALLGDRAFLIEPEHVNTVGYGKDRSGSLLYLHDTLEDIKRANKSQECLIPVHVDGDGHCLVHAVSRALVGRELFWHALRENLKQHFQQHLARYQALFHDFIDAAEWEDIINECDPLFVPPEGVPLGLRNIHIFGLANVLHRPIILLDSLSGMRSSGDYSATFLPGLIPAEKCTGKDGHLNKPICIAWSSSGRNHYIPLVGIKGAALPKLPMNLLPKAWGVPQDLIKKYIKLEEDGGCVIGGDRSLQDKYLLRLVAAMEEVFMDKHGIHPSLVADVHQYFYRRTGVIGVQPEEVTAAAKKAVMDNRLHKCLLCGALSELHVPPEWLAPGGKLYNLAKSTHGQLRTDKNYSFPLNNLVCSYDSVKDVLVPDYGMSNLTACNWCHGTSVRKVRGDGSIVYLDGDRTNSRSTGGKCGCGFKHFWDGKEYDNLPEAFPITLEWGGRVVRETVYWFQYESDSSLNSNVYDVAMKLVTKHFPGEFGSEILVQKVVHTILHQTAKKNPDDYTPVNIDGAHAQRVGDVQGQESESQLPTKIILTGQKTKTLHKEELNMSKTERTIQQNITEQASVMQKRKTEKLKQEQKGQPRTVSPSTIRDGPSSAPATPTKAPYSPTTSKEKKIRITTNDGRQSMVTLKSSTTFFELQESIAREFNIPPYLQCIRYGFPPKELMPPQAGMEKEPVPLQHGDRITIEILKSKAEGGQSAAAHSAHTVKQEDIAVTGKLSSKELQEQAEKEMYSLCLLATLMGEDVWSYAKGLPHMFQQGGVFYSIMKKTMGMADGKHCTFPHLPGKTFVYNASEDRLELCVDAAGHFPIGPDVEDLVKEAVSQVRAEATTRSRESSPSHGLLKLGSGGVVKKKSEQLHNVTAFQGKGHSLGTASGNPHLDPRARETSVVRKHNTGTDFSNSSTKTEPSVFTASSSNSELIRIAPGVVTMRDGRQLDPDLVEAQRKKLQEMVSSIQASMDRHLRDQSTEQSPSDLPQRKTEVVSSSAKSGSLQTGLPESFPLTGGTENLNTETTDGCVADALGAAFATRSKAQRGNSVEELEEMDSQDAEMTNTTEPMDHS", "test": "log2 ratio of Biotin-Ahx-Ub-VS probe labelling (fragment/DMSO); higher = less target engagement (more negative = stronger competition), active = hit call of the paper (q ≤ 0.05, log2 ratio ≤ -1)", "details": "compound concentration: 200 uM; treatment time: 3 h", "protocol": "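Competitive ABPP in HEK293T cell lysate. Lysates were treated with each chloroacetamide fragment at 200 µM for 3 h, then with Biotin-Ahx-Ub-VS (0.5 µM, 1 h), NeutrAvidin-enriched and analysed by diaPASEF LC-MS/MS. Protein LFQ was median-normalised; average log2 ratio is fragment/DMSO from an unpaired t-test (n=3 treated, n=44 DMSO). Hits: q ≤ 0.05, log2 ratio ≤ -1, unique peptides ≥ 2.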", "values": [{"smiles": "CC1CCc2onc(CNC(=O)CCl)c2C1", "note": "(configuration not stated)", "log2 ratio of Biotin-Ahx-Ub-VS probe labelling": "-1.39 (active)"}, {"smiles": "O=C(CCl)NCc1ccc(N2CCOCC2)nc1", "log2 ratio of Biotin-Ahx-Ub-VS probe labelling": "-2 (active)"}, {"smiles": "Cc1ccccc1OCC(=O)N1CCN(C(=O)CCl)CC1", "log2 ratio of Biotin-Ahx-Ub-VS probe labelling": "-1.16 (active)"}, {"smiles": "Cc1cc(CC(C)NC(=O)CCl)n[nH]1", "note": "(configuration not stated)", "log2 ratio of Biotin-Ahx-Ub-VS probe labelling": "0.107 (inactive)"}, {"smiles": "CN(C)C(=O)c1ccc(CNC(=O)CCl)cc1", "log2 ratio of Biotin-Ahx-Ub-VS probe labelling": "-0.952 (inactive)"}, {"smiles": "O=C(CCl)N1CCN(c2nc3ccccc3o2)CC1", "log2 ratio of Biotin-Ahx-Ub-VS probe labelling": "-0.288 (inactive)"}, {"smiles": "Cc1ccc(CN(CCO)C(=O)CCl)cc1", "log2 ratio of Biotin-Ahx-Ub-VS probe labelling": "-0.862 (inactive)"}]}]}
